Results from the OligoGym collection.

target: CDC42SE1; test: pooled miR-30 sensor sort-seq; sequence = guide strand; conditions: shRNA
Further: reference of the scale not given here.

Row | Sequence | sensor-assay potency score (higher = more potent)
1 | TTGGATCTCATCTGCTCCTGAA | -0.616
2 | TCATGGCAAGTCCATCTCCGGC | -1.88
3 | TTTCTCTACCACACAGCAGCCC | -0.51
4 | ATCATGGTCCGGTCAATCCGTC | -1.39
5 | TGAACTGCACCTGTCATGGCAA | -0.419
6 | TCATCTGCTCCTGAACTGCACC | -1.23
7 | TGGGGTTTCTCTACCACACAGC | -1.01
8 | TCTTCTTCTTCGGCTGGGGTTT | -1.24
9 | TGCTCCATGGCCTATCTCGGTT | -1.52

target: CDCA7L; test: as above; conditions: shRNA

Row | Sequence | sensor-assay potency score (higher = more potent)
10 | TATCATAGATTTTATCTCGAAC | -0.423
11 | TTCTGTATAAAAACACAACTGT | -0.22
12 | TTTTCTAAGTCCTCTTCGGTGA | 0.0411
13 | TAGTGAGTCAAAACTATCGCAG | -0.978
14 | TATACGGTGACGTCGTCTGTAC | -0.513
15 | TAGCCTTATCTTCTTCTTCATC | -1.31
16 | AAACTCTTCATCATCACTGGGG | 0.515
17 | TAAAAATTCTTCTTAGCTCTTC | 0.664
18 | TAGACCTGCTTCTTCTAGGGGT | 0.0946
19 | TTCGGTGATATCCTCCACTGGC | 0.00353
20 | TCGCACACCACAGCAACCCTGG | -0.788

target: CDCA8; test: as above; conditions: shRNA

Row | Sequence | sensor-assay potency score (higher = more potent)
21 | TATCATTTCATCTACCTGTATT | -1.16
22 | TTCACGGTCGAAGTCTTTCAGA | -1.11
23 | TTTGCTGTCAGCAAGAGGGCTG | -0.00778
24 | TTGGTCTTCAGTAAACAGGGAT | -0.3
25 | TCTACCTGTATTACCTTTCGTG | -0.22
26 | TTACCTTTCGTGTTTTGGCAGA | -0.552
27 | TTCATCTACCTGTATTACCTTT | -0.507
28 | TTCGTATTTCCACTTCACGGTC | -0.813
29 | TTGCTTGATTCGTATTTCCACT | -0.831
30 | TAAACATAAAACACTGCTCCAC | -0.305
31 | TATCTGAGCCTAAACCTCCCGG | -0.819

target: CDH19; test: as above; conditions: shRNA

Row | Sequence | sensor-assay potency score (higher = more potent)
32 | TAACTTTTGCTCTAATACCGTA | -0.771
33 | TACTTGTAGTGATTGTACCATT | -0.931
34 | TATTGGAATATATTCTCTCTGA | -0.596
35 | TAGTCTGAATTACCTGACCAGA | -1.28
36 | TTAATTAATACACTTGTTGTTC | -0.144
37 | TTATCTATGATTGTAAAACTTG | -0.902
38 | TTGATATTGAACACTTTGCTCC | -0.145
39 | TTTTCCAGAATGAATTTCCTGA | -0.246
40 | ATCAGTATTAGCTTCTTCGAGC | -1.26
